Measurements taken from the antibiotic and cytotoxicity screens of Wong et al. (2023).
Out of some 39,000 compounds screened, about 3,300 (8.5%) were called active. The full list was thinned out, with actives kept by preference.

Test system: HepG2
Test: cytotoxicity call (relative viability < 0.9)
Details: 10 µM

Row | SMILES | cytotoxicity call
1 | CCOc1ccn(-c2ccc(F)cc2)c(=O)c1C(=O)Nc1ccc(Oc2ccnc(N)c2Cl)c(F)c1 | inactive
2 | C[C@H](CO)N1C[C@H](C)[C@H](CN(C)C(=O)Nc2ccc(C(F)(F)F)cc2)Oc2ccc(NC(=O)NC3CCCCC3)cc2C1=O | active
3 | OC[C@@H]1CC[C@@H]2O[C@H](CCc3ccc(C#Cc4ccccc4)cc3)[C@H](n3cc(-c4ccccc4)nn3)C[C@@H]2O1 | inactive
4 | Cc1cc(-c2cc(OC(=O)c3ccccc3)ccc2Cl)cc2nnc(Nc3ccc(OCCN4CCCC4)cc3)nc12 | inactive
5 | O=C(O)CNS(=O)(=O)c1ccccc1F | inactive
6 | C[C@@H]1CN([C@H](C)CO)C(=O)c2cc(NC(=O)c3ccncc3)ccc2O[C@H]1CN(C)Cc1ccc(C(=O)O)cc1 | inactive
7 | C[C@@H]1CN([C@@H](C)CO)C(=O)c2cc(NC(=O)Nc3ccc(C(F)(F)F)cc3)ccc2O[C@@H](C)CCCCO[C@@H]1CN(C)C(=O)CCCN(C)C | inactive
8 | Cc1ccc(S(=O)(=O)Nc2ccc3c(c2)C(=O)N([C@H](C)CO)C[C@H](C)[C@@H](CN(C)C(=O)Nc2cccc4ccccc24)OCCCC[C@@H](C)O3)cc1 | inactive
9 | C[C@H]1CN([C@@H](C)CO)C(=O)c2cc(-c3cccnc3)cnc2O[C@H]1CN(C)Cc1ccc(-c2ccccc2)cc1 | inactive
10 | C[C@H](CO)N1C[C@H](C)[C@@H](CN(C)Cc2ccc(C(=O)O)cc2)OCc2ccccc2-c2c(n(C)c3ccccc23)C1=O | inactive
11 | C[C@H](CO)N1C[C@H](C)[C@H](CN(C)CC2CCCCC2)OCCCC[C@H](C)Oc2ccc(NC(=O)Nc3ccc(C(F)(F)F)cc3)cc2C1=O | active
12 | COc1cc(OC)nc([C@@H](NC(=O)C2CCN(CCN3C(=O)c4ccccc4C3=O)CC2)c2ccc(F)cc2)n1 | inactive
13 | N#CN=C1NC(=O)CC(=O)N1 | inactive
14 | C[C@@H]1CN([C@@H](C)CO)C(=O)Cc2cc(NC(=O)C3CCCCC3)ccc2O[C@@H]1CN(C)S(C)(=O)=O | inactive
15 | C[C@@H]1CCCCO[C@H](CN(C)Cc2ccc(C(=O)O)cc2)[C@H](C)CN([C@H](C)CO)C(=O)c2cc(NS(=O)(=O)c3ccc(F)cc3)ccc2O1 | inactive
16 | C[C@@H]1CN([C@H](C)CO)C(=O)c2cccc(NC(=O)Nc3ccc(C(F)(F)F)cc3)c2O[C@H]1CN(C)CC1CCCCC1 | active
17 | C[C@@H]1CCCCO[C@@H](CN(C)Cc2ccc3c(c2)OCO3)[C@H](C)CN([C@H](C)CO)C(=O)c2cc(NC(=O)Nc3ccc(C(F)(F)F)cc3)ccc2O1 | active
18 | C[C@@H]1CN([C@H](C)CO)C(=O)Cc2cc(NC(=O)NC3CCCCC3)ccc2O[C@H]1CN(C)Cc1ccc(Oc2ccccc2)cc1 | inactive
19 | C[C@H]1CCCCO[C@@H](CN(C)C(=O)Nc2cccc3ccccc23)[C@@H](C)CN([C@@H](C)CO)C(=O)c2cc(NS(=O)(=O)c3cn(C)cn3)ccc2O1 | active
20 | NC(=O)OCC(COC(N)=O)c1ccccc1 | inactive
21 | COc1ccc(S(=O)(=O)Nc2cccc3c2O[C@@H](CN(C)S(=O)(=O)c2cn(C)cn2)[C@H](C)CN([C@@H](C)CO)C3=O)cc1 | inactive
22 | CCC(=O)OC1(C(=O)SCF)C(C)CC2C3CC(F)C4=CC(=O)C=CC4(C)C3(F)C(O)CC21C (configuration not stated) | inactive
23 | C[C@@H]1CCCCO[C@H](CN(C)C(=O)Nc2ccc3c(c2)OCO3)[C@@H](C)CN([C@@H](C)CO)C(=O)c2cc(NS(=O)(=O)c3ccccc3)ccc2O1 | inactive

Row | SMILES | cytotoxicity call
24 | O=C(C[C@@H]1C[C@H]2c3cc(NC(=O)Nc4ccc(C(F)(F)F)cc4)ccc3O[C@H]2[C@@H](CO)O1)NCCc1ccccc1 | inactive
25 | C[C@@H]1CCCCO[C@@H](CN(C)Cc2ccc(C(=O)Nc3ccccc3N)cc2)[C@@H](C)CN([C@H](C)CO)C(=O)c2cc(NC(=O)Nc3ccccc3)ccc2O1 | inactive
26 | C[C@H](CO)N1C[C@H](C)[C@@H](CN(C)C(=O)Nc2ccc(C(F)(F)F)cc2)Oc2c(NC(=O)Nc3ccc(C(F)(F)F)cc3)cccc2C1=O | active
27 | O=C(CCCCCCC(=O)Nc1ccc([C@H]2O[C@@H](COc3ccccc3)C[C@H](c3ccccc3)O2)cc1)NO | inactive
28 | C[C@H]1CN([C@@H](C)CO)C(=O)Cc2cc(NC(=O)Nc3ccc(F)cc3)ccc2O[C@H]1CN(C)C(=O)Nc1ccc(C(F)(F)F)cc1 | inactive
29 | O=C(/C=c1/nc2c([nH]c1=O)=NON2)c1ccccc1 | inactive
30 | Cc1cc(Cn2c(=O)n(Cc3cnc(C)s3)c(=O)c3cc(S(=O)(=O)NC4(C)CC4)ccc32)n(C)n1 | inactive
31 | C[C@@H]1CCCCO[C@@H](CN(C)S(=O)(=O)c2cccs2)[C@@H](C)CN([C@H](C)CO)C(=O)c2cc(NC(=O)Nc3cccc4ccccc34)ccc2O1 | inactive
32 | COc1ccc([C@@H]([C@H](Cc2ccccc2)OC(C)=O)N2C[C@H]3[C@@H]([C@@H](O)c4ccccc4)ON(C)[C@H]3[C@@H]2Cc2ccccc2)cc1 | active
33 | C[C@@H]1CCCCO[C@H](CN(C)S(=O)(=O)c2ccc(Cl)cc2)[C@H](C)CN([C@H](C)CO)C(=O)c2cc(NC(=O)C3CCCCC3)ccc2O1 | active
34 | C[C@@H]1CN([C@@H](C)CO)C(=O)Cc2cc(NC(=O)NC3CCCCC3)ccc2O[C@@H]1CN(C)Cc1ccc(-c2ccccc2)cc1 | inactive
35 | C[C@@H]1CCCCO[C@@H](CN(C)S(=O)(=O)c2cccs2)[C@H](C)CN([C@@H](C)CO)C(=O)c2cc(NS(=O)(=O)c3cn(C)cn3)ccc2O1 | inactive
36 | C[C@H](CO)N1C[C@H](C)[C@H](CN(C)C(=O)Nc2ccccc2)Oc2c(NC(=O)c3ccc(-c4nccs4)cc3)cccc2C1=O | inactive
37 | C[C@H](CO)N1C[C@H](C)[C@@H](CN(C)C(=O)Nc2ccc3c(c2)OCO3)Oc2ccc(NC(=O)CCN3CCOCC3)cc2CC1=O | inactive
38 | C[C@H](CO)N1C[C@H](C)[C@H](CN(C)S(=O)(=O)c2ccc(F)cc2)OCCCC[C@H](C)Oc2ccc(NC(=O)CCC(F)(F)F)cc2C1=O | inactive
39 | O=C(CN1CCOCC1)NCC[C@@H]1CC[C@@H](NS(=O)(=O)c2ccc(F)cc2)[C@@H](CO)O1 | inactive
40 | COc1ccc([Si](C)(C)[C@H]2[C@H](CC(=O)N(CCO)Cc3ccccc3)O[C@@]3(C(=O)N(Cc4ccc(N5C(=O)c6cccc7cccc5c67)cc4)c4ccccc43)[C@@H]2C)cc1 | active
41 | O=C(O)c1cc(O)c2cccc(O)c2n1 | inactive
42 | C[N+](C)(C)CCCC[C@@H]1NC(=O)[C@@H]2C[C@H](C(=O)NCCCCCCNC(=O)CS)[C@H](c3ccc(O)cc3)N2C1=O | inactive
43 | FC(F)(F)c1ccc(CSc2c[nH]c3ccccc23)cc1 | inactive
44 | C[C@H](CO)N1C[C@H](C)[C@@H](CN(C)Cc2ccc(C(F)(F)F)cc2)OCCCC[C@H](C)Oc2ccc(NC(=O)Nc3ccc(F)cc3)cc2C1=O | inactive
45 | C[C@H](CO)N1C[C@H](C)[C@@H](CN(C)Cc2ccc3c(c2)OCO3)OCCCC[C@H](C)Oc2ccc(NC(=O)Nc3ccc(F)cc3)cc2C1=O | active
46 | C[C@@H]1CN([C@@H](C)CO)S(=O)(=O)c2ccc(C#Cc3ccccc3)cc2O[C@@H]1CN(C)C(=O)CN(C)C | active

Row | SMILES | cytotoxicity call
47 | O=C(C[C@@H]1CC[C@@H]2[C@H](COC[C@@H](O)CN2S(=O)(=O)c2ccc(Cl)cc2)O1)NCc1ccncn1 | inactive
48 | COc1ccc(S(=O)(=O)Nc2ccc3c(c2)C(=O)N([C@H](C)CO)C[C@H](C)[C@@H](CN(C)S(=O)(=O)c2ccccc2)O3)cc1 | inactive
49 | C[C@@H]1CN([C@@H](C)CO)C(=O)Cc2cc(NC(=O)Nc3cccc4ccccc34)ccc2O[C@H]1CN(C)C(=O)Nc1ccccc1 | inactive
50 | COc1ccc2c3c([nH]c2c1)[C@@H](CO)N(C[C@]13CCN(CCc2ccccc2)CC1)C(=O)CN1CCOCC1 | inactive
51 | CC(C)(C)S(=O)N1Cc2cc(C(=O)NCc3ccc(Oc4ccccc4)cc3)nc(-c3cccc(-c4cccc(F)c4)c3)c2[C@@H]1CCO (some centres not stated) | active
52 | C[C@H]1CCCCO[C@H](CN(C)C(=O)CCC(F)(F)F)[C@@H](C)CN([C@@H](C)CO)C(=O)c2cc(NS(=O)(=O)c3ccccc3)ccc2O1 | inactive
53 | C[C@@H]1CCCCO[C@@H](CN(C)Cc2ccc(Cl)c(Cl)c2)[C@H](C)CN([C@H](C)CO)C(=O)c2cc(NC(=O)Nc3ccc(F)cc3)ccc2O1 | inactive
54 | CN1C(=O)c2cc(NC(=O)c3ccc(F)cc3)ccc2OC[C@H]2O[C@@H](CC(=O)N3CCOCC3)CC[C@H]21 | inactive
55 | C[C@H]1CN([C@@H](C)CO)C(=O)c2cccc(NC(=O)Nc3ccc(C(F)(F)F)cc3)c2O[C@@H]1CN(C)C(=O)Nc1ccc(C(F)(F)F)cc1 | active
56 | Cc1noc(C)c1S(=O)(=O)Nc1ccc2c(c1)C(=O)N([C@@H](C)CO)C[C@H](C)[C@H](CN(C)Cc1ccc(-c3ccccc3)cc1)O2 | inactive
57 | CN1CCN(C(=O)C[C@@H]2C=C[C@@H](NC(=O)Nc3ccccc3F)[C@H](CO)O2)CC1 | inactive
58 | CC(C)NC(=O)N(C)C[C@H]1Oc2ccc(NS(=O)(=O)c3cccs3)cc2C(=O)N([C@H](C)CO)C[C@@H]1C | inactive
59 | NCc1csc2c1CCCC2 | inactive
60 | Cc1ccc(S(=O)(=O)N(C)C[C@@H]2Oc3ccc(NS(=O)(=O)c4ccccc4)cc3C(=O)N([C@H](C)CO)C[C@@H]2C)cc1 | inactive
61 | COc1ccc([Si](C)(C)[C@@H]2[C@@H](CCOC(=O)NCCCCCC(=O)NO)O[C@]3(C(=O)N(Cc4ccccc4)c4ccc(I)cc43)[C@H]2C)cc1 | inactive
62 | CN(C)C(=O)c1ccc(-c2cccc(-c3nc(C(=O)NC4CCCCC4)cc4c3[C@H](CCO)N([S@@](=O)C(C)(C)C)C4)c2)cc1 | inactive
63 | C[C@@H]1CCCCO[C@H](CN(C)S(C)(=O)=O)[C@@H](C)CN([C@H](C)CO)C(=O)c2cc(NC(=O)c3ccncc3)ccc2O1 | inactive
64 | Cc1noc(C)c1NC(=O)N(C)C[C@@H]1Oc2ccc(NC(=O)CCN3CCOCC3)cc2C(=O)N([C@H](C)CO)C[C@H]1C | inactive
65 | C[C@H]1CN([C@@H](C)CO)C(=O)Cc2cc(NC(=O)Nc3ccc(C(F)(F)F)cc3)ccc2O[C@H]1CN(C)Cc1ccc(C(F)(F)F)cc1 | active
66 | O=C(O)COCC(=O)NCc1ccco1 | inactive
67 | COCCNC(=O)C[C@@H]1CC[C@@H]2[C@H](COc3ccc(NC(=O)Nc4cccc(F)c4)cc3C(=O)N2C)O1 | inactive
